Our source for the Potency and outcome values is PubChem BioAssay (Tox21).

Assay [1] in a line: qHTS assay to identify small molecule antagonists of the estrogen receptor alpha (ER-alpha) signaling pathway using the BG1 cell line in the presence of 0.1 nM 17-beta-estradiol - cell viability counter screen (AID 1259241). Also: nearly all actives have a fitted effect of over 40% in size. In short, it runs like this:
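Cytotoxicity counter-screen: live-cell protease activity measured by fluorescence (30 min reagent step) in the same wells. Cells were VM7Luc4E2 with endogenous ER-alpha and ERE-driven luciferase, treated 22 hr at 37C alongside 0.1 nM 17beta-estradiol final.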

Assay [2] can be described thus: qHTS assay to identify small molecule antagonists of the androgen receptor (AR) signaling pathway using the MDA cell line in the presence of 0.5 nM R1881 - cell viability counter screen (AID 1259242). Also: nearly all actives have a fitted effect of over 45% in size. In a few lines: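 R1881 at 0.5 nM final stimulated MDA-kb2 cells during 16 hr compound treatment at 37C. Cytotoxicity read: CellTiter-Fluor fluorescence after 30 min.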

The target in assay [3] is Estrogen receptor (Homo sapiens) (UniProt P03372). Description: qHTS assay to identify small molecule antagonists of the estrogen receptor alpha (ER-alpha) signaling pathway using the BG1 cell line in the presence of 0.1 nM 17-beta-estradiol (AID 1259244). Also: nearly all actives have a fitted effect of over 50% in size. In short, it runs like this:
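VM7Luc4E2; 4xERE-luciferase; 0.1 nM E2 final; 22 h co-incubation, 37C; ONE-Glo luminescence after 30 min at room temperature.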
For orientation: In qHTS, concentration-response curves come from the screen itself.

A short description of assay [4]: qHTS assay to identify small molecule HDAC inhibitors (AID 1259364).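 Also: wild-type HCT-116 cells with endogenous class I/II HDAC activity; top concentration of the series differs between compounds; nearly all actives have a fitted effect of over 45% in size.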 In short, it runs like this: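 Relative class I and II HDAC activity is taken from the luminogenic signal in HCT-116 cells, with compound exposure 2 hr and reagent development 30 min at room temperature.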
A short description of assay [5]: qHTS assay to identify small molecule HDAC inhibitors - cell viability counter screen (AID 1259365). Also: series mostly up to about 92 µM; nearly all actives have a fitted effect of over 50% in size. In a few lines: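 CellTiter-Glo luminescence (30 min, room temperature) reported viability after a 2 h compound exposure at 37 C. Cells: wild-type HCT-116, 1,500 per well, seeded the night before.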
Assay [6] is described as follows: qHTS assay to identify small molecule agonists of the sonic hedgehog signaling (Shh) pathway - cell viability counter screen (AID 1259366). Also: nearly all actives have a fitted effect of over 50% in size. In short, it runs like this:
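Cytotoxicity counter screen: CellTiter-Fluor reagent added after 23 h compound exposure, then 1 h at 37C and fluorescence read. Cells were 3T3 Gli1-Luc, seeded 2,000 per well and dosed 4 h post-plating.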

Assay [7] in a line: qHTS assay to identify small molecule antagonists of the sonic hedgehog signaling (Shh) pathway - cell viability counter screen (AID 1259367). Also: nearly all actives have a fitted effect of over 55% in size. In a few lines:
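NIH/3T3-derived Gli1-Luc reporter cells, 2,000/well, plated 4 hr before compound addition, then stimulated with conditioned medium for 24 hr at 37C. Viability measured in the same wells by CellTiter-Fluor fluorescence, reagent added at 23 hr for 1 hr.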

The nature of assay [8]: qHTS assay to identify small molecule agonists of the sonic hedgehog signaling (Shh) pathway (AID 1259368; calls by dose curve;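 also: NIH/3T3-derived 3T3Gli1-Luc cells carrying a stable Gli1-driven firefly luciferase reporter; series mostly up to about 92 µM; nearly all actives have a fitted effect of over 15% in size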). In short, it runs like this:
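Mouse fibroblast (NIH/3T3) reporter cells with stably integrated Gli1-Luc were treated 24 hr with compound; firefly luciferase luminescence served as the read-out.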

Assay [9] in a line: qHTS assay to identify small molecule antagonists of the sonic hedgehog signaling (Shh) pathway (AID 1259369; calls by dose curve; also: nearly all actives have a fitted effect of over 45% in size). In a few lines: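 Conditioned medium drives Shh signalling in 3T3Gli1-Luc cells; compounds in DMSO co-applied, 24hr at 37 C, then luciferase luminescence.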
The target in assay [10] is Estrogen receptor beta (Homo sapiens) (UniProt Q92731). Description: qHTS assay to identify small molecule agonists of the estrogen receptor beta (ER-beta) signaling pathway (AID 1259377; active = well fitted activation curve with a large enough effect in the signal ratio in the repeat runs, not every such curve was filed as active; the % refers to the signal ratio). In a few lines:
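Ratiometric beta-lactamase FRET read-out came after 2 h substrate loading at room temperature. It followed 16 h compound treatment at 37C of GripTite HEK293T cells carrying a UAS-bla reporter, plated in 2% charcoal-stripped FBS medium.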

The nature of assay [11]: qHTS assay to identify small molecule agonists of the androgen receptor (AR) signaling pathway in the presence of an antagonist - cell viability counter screen (AID 1259379).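 Also: MDA-kb2 human breast cancer cells carrying an MMTV luciferase reporter; series mostly up to about 92 µM; nearly all actives have a fitted effect of over 25% in size.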 In a few lines:
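A CellTiter-Fluor read-out measured viability of MDA-kb2 reporter cells (MMTV promoter with AR and GR response elements). Treatment: nilutamide 3.0uM final with compounds at 15 concentrations, 16 hr, 37C, 0% CO2.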

A short description of assay [12]: qHTS assay to identify small molecule agonists of the estrogen receptor beta (ER-beta) signaling pathway - cell viability counter screen (AID 1259380). Also: nearly all actives have a fitted effect of over 30% in size. In a few lines: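 Cells used were ER-beta-UAS-bla HEK293T in medium with 2% charcoal-stripped FBS. They were treated for 16 hr at 37C. Viability came from CellTiter-Glo luminescence.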
Assay [13] is described as follows: qHTS assay to identify small molecule antagonists of the estrogen receptor beta (ER-beta) signaling pathway - cell viability counter screen (AID 1259382). Also: series mostly up to about 92 µM; nearly all actives have a fitted effect of over 55% in size. In a few lines:
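Agonist-stimulated (1nM E2) ER-beta-UAS-bla HEK293T cells are incubated with library compounds for 16 hr at 37C. Cell viability is then assessed in the reporter-assay wells by adding CellTiter-Glo and reading luminescence after 30 min.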

In assay [14] the target is Estrogen receptor (Homo sapiens) (UniProt P03372). Description: qHTS assay to identify small molecule agonists of the estrogen receptor alpha (ER-alpha) signaling pathway in the presence of an antagonist (AID 1259383; calls by dose curve; also: top concentration of the series differs between compounds; nearly all actives have a fitted effect of over 15% in size). In a few lines:
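Using VM7Luc4E2 cells seeded 24hr before treatment, antagonist ICI-182,780 (10.0nM final) was added, followed by compounds at 15 concentrations. Plates incubated 22hr; ONE-Glo luminescence quantified reporter activity.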

Assay [15] in a line: qHTS assay to identify small molecule agonists or antagonists of the thyroid stimulating hormone receptor (TSHR) signaling pathway - wild type cell line counter screen (AID 1259384; calls by dose curve). In a few lines: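 Wild-type Hek293 cells, 800/well, 18 h at 37C, then compound with Ro20-1724 for 30 min RT. cAMP by HTRF (cAMP-d2/anti-cAMP cryptate), 1 h RT, fluorescence read. 15 concentrations, triplicates.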

The target of assay [16] is Thyrotropin receptor (Homo sapiens) (UniProt P16473). As to the kind of experiment: qHTS assay to identify small molecule antagonists of the thyroid stimulating hormone receptor (TSHR) signaling pathway (AID 1259385; calls by dose curve; also: nearly all actives have a fitted effect of over 20% in size; also: potency is read from the fitted curve at half-maximal effect). In short, it runs like this:
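TSHR-HEK293 cells (800/well) plated 18 h, then compounds with Ro20-1724 and TSH at 1.5 ng/mL final, 30 min at room temperature. cAMP quantified by HTRF (cAMP-d2/anti-cAMP-cryptate, 1 h); 15 concentrations in triplicate.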

For assay [17], the target named is Estrogen receptor beta (Homo sapiens) (UniProt Q92731). Description: qHTS assay to identify small molecule antagonists of the estrogen receptor beta (ER-beta) signaling pathway (AID 1259378; active = well fitted inhibition curve with a large enough effect in the signal ratio in the repeat runs, not every such curve was filed as active; the % refers to the signal ratio). In a few lines:
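ER-beta-UAS-bla HEK293T cells in 2% charcoal-stripped FBS medium treated with compound plus 1nM final 17-beta-estradiol for 16 hr at 37C. Beta-lactamase reporter read by FRET substrate fluorescence after 2 hours at room temperature.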

For assay [18], the target named is Androgen receptor (Homo sapiens) (UniProt P10275). Description: qHTS assay to identify small molecule antagonists of the androgen receptor (AR) signaling pathway using the MDA cell line in the presence of 0.5 nM R1881 (AID 1259243). Also: nearly all actives have a fitted effect of over 50% in size. In a few lines: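 We exposed MDA-kb2 cells to compounds under 0.5 nM R1881 stimulation for 16 hr at 37C and quantified MMTV-driven luciferase by luminescence.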
Androgen receptor (Homo sapiens), sequence (P10275 whole entry, looked up): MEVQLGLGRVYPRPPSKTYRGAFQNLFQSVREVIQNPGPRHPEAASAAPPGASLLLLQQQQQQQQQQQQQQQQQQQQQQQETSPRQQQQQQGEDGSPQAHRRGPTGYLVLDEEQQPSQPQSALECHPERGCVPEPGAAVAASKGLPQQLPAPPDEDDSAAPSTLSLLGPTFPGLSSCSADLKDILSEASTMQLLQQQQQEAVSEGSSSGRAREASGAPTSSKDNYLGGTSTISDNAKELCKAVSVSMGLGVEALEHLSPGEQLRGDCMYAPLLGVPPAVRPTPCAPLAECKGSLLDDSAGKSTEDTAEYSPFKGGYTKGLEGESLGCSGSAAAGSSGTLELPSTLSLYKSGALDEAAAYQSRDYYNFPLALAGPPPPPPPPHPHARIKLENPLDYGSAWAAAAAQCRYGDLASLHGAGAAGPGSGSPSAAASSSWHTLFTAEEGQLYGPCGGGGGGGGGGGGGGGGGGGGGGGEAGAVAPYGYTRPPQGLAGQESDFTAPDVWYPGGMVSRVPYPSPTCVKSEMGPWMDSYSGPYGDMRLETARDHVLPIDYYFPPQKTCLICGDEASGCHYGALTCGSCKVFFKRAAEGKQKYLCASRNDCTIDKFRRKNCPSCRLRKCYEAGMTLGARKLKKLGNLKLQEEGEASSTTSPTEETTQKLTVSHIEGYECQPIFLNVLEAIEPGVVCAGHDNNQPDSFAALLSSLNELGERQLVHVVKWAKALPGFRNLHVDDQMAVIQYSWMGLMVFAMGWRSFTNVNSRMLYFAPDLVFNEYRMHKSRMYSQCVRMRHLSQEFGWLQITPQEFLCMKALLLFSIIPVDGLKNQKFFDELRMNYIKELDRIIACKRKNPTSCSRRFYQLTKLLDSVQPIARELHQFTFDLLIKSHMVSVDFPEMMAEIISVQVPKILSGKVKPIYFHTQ

Assay [19] has the same target. Description: qHTS assay to identify small molecule agonists of the androgen receptor (AR) signaling pathway in the presence of an antagonist (AID 1259381; calls by dose curve; also: nearly all actives have a fitted effect of over 15% in size). In short, it runs like this: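 Using human MDA-kb2 cells with an MMTV promoter–luciferase construct (AR and GR response elements), agonist activity is scored under 3.0uM nilutamide (final) co-treatment; 16hr incubation, 37C, luminescence readout via ONE-Glo.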

Structures are written as SMILES. Values without a mark were called inactive. Results filed as inconclusive are left out. Active and inactive are the calls of the source. Unless noted, calls follow the shape of the dose curve; as a rule, active = well fitted curve in the direction sought with a large enough effect in the repeat runs; inconclusive = weak or mixed curves; inactive = no such curve, though single readings can be large; an effect the other way counts as inactive or inconclusive.

Estrogen receptor beta (Homo sapiens), sequence (Q92731 whole entry, looked up): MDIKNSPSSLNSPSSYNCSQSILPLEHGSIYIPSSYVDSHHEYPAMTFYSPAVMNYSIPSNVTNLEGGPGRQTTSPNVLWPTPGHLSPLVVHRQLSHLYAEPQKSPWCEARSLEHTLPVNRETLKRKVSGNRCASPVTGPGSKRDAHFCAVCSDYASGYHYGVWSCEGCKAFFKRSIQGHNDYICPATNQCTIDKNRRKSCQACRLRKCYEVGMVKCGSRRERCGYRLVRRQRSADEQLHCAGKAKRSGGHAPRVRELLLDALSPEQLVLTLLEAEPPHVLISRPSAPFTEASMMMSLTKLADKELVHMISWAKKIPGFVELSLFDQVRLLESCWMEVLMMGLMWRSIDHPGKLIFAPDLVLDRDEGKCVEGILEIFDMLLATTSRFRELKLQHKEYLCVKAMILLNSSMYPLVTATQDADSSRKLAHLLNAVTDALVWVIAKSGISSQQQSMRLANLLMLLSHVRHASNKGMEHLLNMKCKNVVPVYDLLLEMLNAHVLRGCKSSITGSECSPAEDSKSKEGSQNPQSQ
Thyrotropin receptor (Homo sapiens), sequence (P16473 whole entry, looked up): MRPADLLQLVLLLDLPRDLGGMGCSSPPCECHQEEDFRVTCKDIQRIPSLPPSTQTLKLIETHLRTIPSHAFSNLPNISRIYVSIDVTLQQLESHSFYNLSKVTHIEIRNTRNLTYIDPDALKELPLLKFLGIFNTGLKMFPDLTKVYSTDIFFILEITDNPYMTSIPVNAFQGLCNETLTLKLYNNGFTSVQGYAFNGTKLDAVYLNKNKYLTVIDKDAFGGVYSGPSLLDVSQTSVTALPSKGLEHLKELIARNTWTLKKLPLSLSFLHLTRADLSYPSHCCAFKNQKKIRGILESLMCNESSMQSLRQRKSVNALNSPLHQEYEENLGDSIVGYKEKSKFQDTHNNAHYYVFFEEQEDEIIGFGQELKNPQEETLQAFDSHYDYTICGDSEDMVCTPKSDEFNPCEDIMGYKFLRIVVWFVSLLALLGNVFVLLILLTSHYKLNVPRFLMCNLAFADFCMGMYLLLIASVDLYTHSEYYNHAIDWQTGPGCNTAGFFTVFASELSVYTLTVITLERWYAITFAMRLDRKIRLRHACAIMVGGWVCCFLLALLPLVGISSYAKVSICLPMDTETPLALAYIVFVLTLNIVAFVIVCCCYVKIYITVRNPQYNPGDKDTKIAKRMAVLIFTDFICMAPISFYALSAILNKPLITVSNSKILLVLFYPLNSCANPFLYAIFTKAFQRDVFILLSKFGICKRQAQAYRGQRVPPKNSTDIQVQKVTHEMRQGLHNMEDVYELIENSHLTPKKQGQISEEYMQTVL
Estrogen receptor (Homo sapiens), sequence (P03372 whole entry, looked up): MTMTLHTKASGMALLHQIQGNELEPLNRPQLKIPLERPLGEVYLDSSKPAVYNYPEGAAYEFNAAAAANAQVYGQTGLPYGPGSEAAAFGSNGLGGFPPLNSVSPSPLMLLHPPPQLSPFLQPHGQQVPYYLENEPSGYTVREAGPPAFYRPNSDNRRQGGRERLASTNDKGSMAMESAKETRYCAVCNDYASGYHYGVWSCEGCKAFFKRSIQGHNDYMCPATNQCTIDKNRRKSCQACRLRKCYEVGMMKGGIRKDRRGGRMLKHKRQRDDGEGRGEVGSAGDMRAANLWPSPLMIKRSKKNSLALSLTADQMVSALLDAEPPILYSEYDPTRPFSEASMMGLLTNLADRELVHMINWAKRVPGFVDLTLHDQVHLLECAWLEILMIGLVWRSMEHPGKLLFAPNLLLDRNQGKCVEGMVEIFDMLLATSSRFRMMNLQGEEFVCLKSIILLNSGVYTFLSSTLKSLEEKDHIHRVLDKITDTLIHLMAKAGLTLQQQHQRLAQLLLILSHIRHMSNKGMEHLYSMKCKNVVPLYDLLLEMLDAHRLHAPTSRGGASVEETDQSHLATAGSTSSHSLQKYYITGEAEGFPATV

On to `O=C1C=CCCC1`, for which the Potency entry in [1], in assay [2], in [3], in [4], in assay [6] and in assay [7] was “inactive” each time. The Potency entry in assay [8], in assay [9], in assay [10], in assay [11], in assay [12] and in assay [13] was “inactive” throughout. In addition, the Potency entry in assay [14] and in assay [16] was “inactive” in each case. The molecule was called inactive in assay [5] and in [15].

Regarding `CCCCCC1CCC(=O)O1` (stereo not drawn), the Potency entry in assay [1], in assay [2], in assay [3], in assay [4], in assay [6] and in assay [7] was “inactive” in each case. Further, the Potency entry in assay [8], in assay [9], in assay [10], in [17], in assay [11] and in assay [12] was “inactive” throughout. The Potency result in [13], in assay [14] and in assay [16] was “inactive” each time. Also, the call in assay [5] and in assay [15] was inactive.

As to `C1CCN(CN2CCCCC2)CC1`, the Potency entry in [1], in assay [2], in assay [3], in assay [4], in assay [6] and in assay [7] was “inactive” throughout. The Potency entry in assay [8], in [9], in assay [10], in assay [11], in [12] and in [13] was “inactive” throughout. Also, the Potency entry in assay [14] and in assay [16] was “inactive” throughout. In addition, the result in assay [5] and in assay [15] was inactive.

`S=c1[nH][nH]c(=S)s1`: the Potency result in [1], in assay [2], in assay [3], in assay [4], in assay [6] and in assay [7] was “inactive” in each case. In addition, the Potency result in assay [8], in [9], in assay [10], in assay [17], in assay [11] and in assay [12] was “inactive” throughout. Further, the Potency entry in assay [13] and in assay [14] was “inactive” each time. Further, in assay [5], the call was inactive.

As to `CC(C)(C)c1ccc(CCC=O)cc1`, the Potency result in [1], in assay [2], in assay [3], in assay [4], in [6] and in [7] was “inactive” throughout. In addition, the Potency entry in assay [8], in [9], in assay [10], in [17], in assay [11] and in [13] was “inactive” each time. The Potency entry in assay [14] and in assay [16] was “inactive” in each case. The outcome in [5] was inactive.

On to `CCCC(=O)OCc1ccccc1`, for which the Potency entry in assay [1], in assay [2], in assay [3], in assay [4], in [6] and in assay [7] was “inactive” throughout. The Potency result in assay [8], in assay [9], in [10], in [17], in assay [12] and in assay [13] was “inactive” each time. For the same molecule, the Potency entry in assay [14] and in assay [16] was “inactive” each time. In addition, the call in [5] and in assay [15] was inactive.

Take `CC1(C)CC(O)CC(C)(C)N1[O]`: the Potency result in assay [1], in [2], in assay [3], in assay [4], in assay [6] and in assay [7] was “inactive” in each case. Moreover, the Potency entry in assay [8], in [9], in assay [10], in assay [11], in [12] and in assay [13] was “inactive” each time. In addition, the Potency entry in assay [14] and in assay [16] was “inactive” in each case. Moreover, the outcome in assay [5] and in [15] was inactive.

Regarding `CCN(CCCCOC(=O)c1ccc(OC)c(OC)c1)C(C)Cc1ccc(OC)cc1` (stereo not drawn), the Potency result in assay [1], in assay [2], in assay [3], in assay [4], in [6] and in assay [7] was “inactive” each time. The Potency result in assay [8], in [9], in assay [10], in [17], in assay [13] and in assay [14] was “inactive” throughout. In addition, in assay [5], the result was inactive. Also, the Potency in [16] is 29.8 µM (active).

As to `CCOCCn1c(N2CCCN(C)CC2)nc2ccccc21`, the Potency result in assay [1], in [2], in assay [18], in assay [6], in assay [7] and in assay [8] was “inactive” each time. Moreover, the Potency result in assay [10], in assay [17], in [11], in assay [12], in assay [19] and in [13] was “inactive” in each case. Also, in [5], the result was inactive.

As for `CCn1nc(Cc2ccccc2)cc1C1CCN(C[C@H]2C[C@H](N(C)[C@@H](C(=O)O)C(C)C)C[C@@H]2c2cccc(F)c2)CC1`, the Potency result in assay [1], in assay [2], in assay [3], in [4], in assay [8] and in assay [10] was “inactive” each time. In addition, the Potency result in assay [11], in assay [13], in assay [14] and in assay [16] was “inactive” in each case. In addition, the result in assay [5] and in assay [15] was inactive.

Turning to `CCCCCCCCCCCCN1CCOCC1`, the Potency entry in assay [1], in assay [2], in [3], in assay [4], in [6] and in assay [8] was “inactive” each time. Further, the Potency entry in assay [9], in assay [10], in [17], in assay [11], in assay [13] and in assay [14] was “inactive” in each case. For the same molecule, the Potency entry in assay [16] was “inactive”. In addition, the result in assay [5] was inactive.

In the case of `O=Cc1ccc([N+](=O)[O-])cc1`, the Potency result in [1], in assay [2], in assay [3], in assay [4], in assay [6] and in assay [7] was “inactive” in each case. Besides, the Potency entry in assay [8], in [9], in [11], in assay [12], in [13] and in assay [16] was “inactive” in each case. For the same molecule, the result in assay [5] and in assay [15] was inactive.
